Compound activity: PubChem, several laboratories
Compounds with a hit are over-represented: about 4.8% of the library has one in this group of screens.
Calb FLC: C. albicans growth inhibition with fluconazole, primary screen, CaCi-2 strain, Alamar Blue fluorescence | C. albicans CaCi-2 (fluconazole-resistant clinical isolate) + fluconazole, 48 h | growth inhibition, % (concentration not given with the values) | 300,000 tested, 0.57% active | AID 1979, 2009;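 active means growth inhibition above about 58% in most replicates, limit read from the data, passing the limit was not always enough; inconclusive means exactly half the replicates above a set limit; inactive means most replicates below a set limit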;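 further: all wells also contain fluconazole at 8 µg/ml as a sub-toxic cotreatment; 0% = median of DMSO wells and 100% = median of geldanamycin control wells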
MPTP inh: mitochondrial permeability transition pore inhibitors, primary screen, biochemical, isolated mouse mitochondria, absorbance. inhibition, % at 10 µM. AID 602449, 2012. 360,000 tested, 1.4% active. Ca2+ swelling absorbance, 30 min;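 active means inhibition of 50% or more, scaled per plate between neutral and stimulator controls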;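 further: 0% = DMSO wells given calcium and 100% = 1 mM EGTA wells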
Beta cell apopt: inhibitors of cytokine-induced beta cell apoptosis, primary screen, luminescence; protection from apoptosis, % (concentration not given with the values); INS-1E cytokine-induced death, ATP luminescence, 48 h; percent of positive-control rescue, neutral wells zero; 300,000 tested, 0.8% active; AID 435005, 2010;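 active means Every replicate reaches about 75%, or at least half do and their mean reaches it too, limit read from the data; inconclusive means At least half of replicates reach the limit but their mean does not; inactive means Under half of replicates reach the limit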;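 further: 0% = cytokine-treated negative control wells and 100% = positive control rescue; higher means more ATP so stronger rescue from cytokine killing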
Mdm2-MdmX inh: inhibitors of human Mdm2-MdmX association, primary screen, cell-based, luminescence, split luciferase, SaOS-2, uHTS; SaOS-2 split-luciferase Mdm2/MdmX complementation; inhibition, % at 8 µM; 330,000 tested, 3% active;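 active means inhibition of at least 50% at 8 µM in the primary screen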
Target sequence (O15151 whole entry, looked up): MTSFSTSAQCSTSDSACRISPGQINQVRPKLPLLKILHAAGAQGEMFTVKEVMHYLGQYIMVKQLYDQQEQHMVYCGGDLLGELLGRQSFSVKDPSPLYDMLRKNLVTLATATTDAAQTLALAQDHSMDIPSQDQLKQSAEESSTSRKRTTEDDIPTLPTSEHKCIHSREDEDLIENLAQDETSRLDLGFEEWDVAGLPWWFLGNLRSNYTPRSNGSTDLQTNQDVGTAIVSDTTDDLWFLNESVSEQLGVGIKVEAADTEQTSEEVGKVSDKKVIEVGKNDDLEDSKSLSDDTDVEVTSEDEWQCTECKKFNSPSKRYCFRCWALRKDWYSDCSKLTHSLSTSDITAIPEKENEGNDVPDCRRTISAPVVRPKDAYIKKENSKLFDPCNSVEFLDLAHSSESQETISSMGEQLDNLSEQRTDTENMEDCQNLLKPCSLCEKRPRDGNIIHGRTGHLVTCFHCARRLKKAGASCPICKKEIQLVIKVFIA
Target sequence (Q00987 whole entry, looked up): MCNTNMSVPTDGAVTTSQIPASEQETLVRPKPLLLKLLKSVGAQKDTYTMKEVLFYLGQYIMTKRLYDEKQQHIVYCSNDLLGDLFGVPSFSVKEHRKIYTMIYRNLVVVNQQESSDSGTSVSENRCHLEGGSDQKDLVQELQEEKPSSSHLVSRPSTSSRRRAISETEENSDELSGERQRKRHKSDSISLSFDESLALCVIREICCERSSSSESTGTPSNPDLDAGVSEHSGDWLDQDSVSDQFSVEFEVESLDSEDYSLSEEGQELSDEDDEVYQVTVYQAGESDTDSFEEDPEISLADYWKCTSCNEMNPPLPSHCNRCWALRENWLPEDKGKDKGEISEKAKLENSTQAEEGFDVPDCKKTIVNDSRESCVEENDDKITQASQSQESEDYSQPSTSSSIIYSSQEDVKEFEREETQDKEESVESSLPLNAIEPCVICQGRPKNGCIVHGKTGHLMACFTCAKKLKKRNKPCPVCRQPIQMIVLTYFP
CSC inhib: cancer stem cell viability inhibitors, primary screen, luminescence; cancer stem cell-like cells viability; inhibition, % at 7.5 µM; 300,000 tested, 1.1% active; AID 2717, 2010; in the data active means inhibition above about 75%; inconclusive means no clear call, values can overlap the other calls; tested in HMLE shEcad cells
Mdm2 MdmX conf: Mdm2-MdmX complex disruptors, retested hits, confirmation, luminescence, single concentration. Mdm2-MdmX binding, luminescent assay. AID 489028, 2010. 10,000 tested, 55% active. shares compounds with Mdm2-MdmX inh. inhibition, % at 8 µM; in the data active means inhibition above about 40%
Full FLuc ctr: full-length luciferase signal inhibition, confirmation, counter-screen for Mdm2/MdmX interaction inhibitor project, cell-based, single concentration, SaOS-2. AID 504607, 2011. shares compounds with Mdm2-MdmX inh. 6,200 tested, 77% active. SaOS-2 full-length luciferase counterscreen, luminescence. inhibition, % at 8 µM;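 active means mean inhibition at 8 µM reaching about 37%, which flags the compound as non-specific, limit read from the data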;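 further: p53-null SaOS-2 cells with luciferase driven by a doxycycline-inducible promoter; compound on cells about two nights before reading with doxycycline added after day one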
Numbers without * were called inactive.

`COc1ccc(Sc2nnc(-c3ccccc3)cc2C#N)cc1` gave Calb FLC 1.2, MPTP inh 0.9, Beta cell apopt 5.4, Mdm2-MdmX inh 26.3 and CSC inhib 5.9.
For Cc1cc(C(C)(C)C)cc(C)c1C[n+]1ccc2ccccc2c1 the results were Calb FLC 5.0, MPTP inh 0.6, Beta cell apopt 111.2*, Mdm2-MdmX inh 50.6*, CSC inhib 10.4 and Mdm2 MdmX conf 19.1.
`Cc1ccc(NC2=C/C(=N/S(=O)(=O)c3cccs3)c3ccccc3C2=O)cc1` gave Calb FLC 28.2, MPTP inh 9.6, Beta cell apopt 103.4*, Mdm2-MdmX inh 53.3*, CSC inhib active, Mdm2 MdmX conf 60.8* and Full FLuc ctr 12.0.
`O=C(NCc1ccc2c(c1)OCO2)c1nc(S(=O)(=O)Cc2ccccc2)ncc1Cl` gave Calb FLC 7.8, MPTP inh 0.1, Mdm2-MdmX inh 63.0*, Mdm2 MdmX conf 44.9* and Full FLuc ctr 13.8.
`CN(C)S(=O)(=O)Oc1ccsc1C(=O)Nc1ccc(Cl)c(Cl)c1` gave Calb FLC 17.3, MPTP inh 1.1, Beta cell apopt -4.6, Mdm2-MdmX inh 21.3 and CSC inhib 23.7.
`CC1(C)OC(=O)C2=C(C[C@@H](C3CCCC3)O[C@H]2CCc2cccc(Cl)c2)O1` gave MPTP inh 1.2.
CCOC(=O)C1=C[C@@H](c2ccccc2)N(S(=O)(=O)c2ccc(C)cc2)[C@H]1c1ccc(OC)cc1 was read as MPTP inh 1.9.
`Cc1ccc(-c2cc(-c3ccc(C)o3)nc(N)c2C#N)cc1` gave Calb FLC 4.6, MPTP inh -2.0, Beta cell apopt -8.0, Mdm2-MdmX inh 0.0 and CSC inhib 2.4.
CCOC(=O)C1=C(C)Nc2sc(C(=O)c3ccc(F)cc3)c(N)c2C1c1ccc(C(=O)OC)cc1 (configuration not stated) was read as Calb FLC 7.6, MPTP inh 6.3, Beta cell apopt 0.6, Mdm2-MdmX inh 60.9* and Mdm2 MdmX conf 21.5.
Cc1nc(S(=O)(=O)Nc2ccccc2C(=O)NCC2CC2)cn1C was read as Calb FLC 0.2, MPTP inh 0.8, Beta cell apopt -2.9, Mdm2-MdmX inh 24.9 and CSC inhib -13.5.
Screening N=c1c(C(=O)NC2CCCCC2)cc2c(=O)n3ccccc3nc2n1Cc1ccco1 returned Calb FLC -1.2, MPTP inh 0.4, Beta cell apopt -1.2, Mdm2-MdmX inh 55.6*, Mdm2 MdmX conf 44.1* and Full FLuc ctr 33.2.
For CCc1cc(-c2nnn(CCC3COCCO3)c2CC)cc(CC)c1-c1cn(CCc2c[nH]c3ccccc23)nn1 (configuration not stated) the results were MPTP inh -3.0.
`Cc1nn(-c2ccccc2)c2[nH]c(=O)c(CNCc3ccc4c(c3)OCO4)cc12` gave Calb FLC -9.2, MPTP inh -1.5, Beta cell apopt 1.2 and Mdm2-MdmX inh 11.9.
Screening O=C(NCCN1C(=O)S/C(=C/c2cccnc2)C1=O)c1ccc(S(=O)(=O)N2CCCC2)cc1 returned MPTP inh -0.4.
COc1ccc(-c2nc3ccccn3c2NC2CCCCC2)cc1SC1CCCCC1 was read as Calb FLC 16.1, MPTP inh 4.5, Mdm2-MdmX inh 70.1*, CSC inhib -28.8 and Mdm2 MdmX conf 28.5.
For O=C(CCl)N1CCCC1c1ccc2c(c1)OCCO2 (configuration not stated) the results were Calb FLC 8.0, MPTP inh 27.2, Beta cell apopt -1.9, Mdm2-MdmX inh 75.1*, CSC inhib -1.8, Mdm2 MdmX conf 32.9 and Full FLuc ctr 42.6*.
`COc1ccc(-c2nn(-c3ccccc3)cc2/C=C/C(=O)OCC(=O)Nc2ccccc2C#N)cc1` gave Calb FLC 18.7, MPTP inh 1.6, Beta cell apopt 30.9, Mdm2-MdmX inh 88.5*, CSC inhib 9.7 and Mdm2 MdmX conf 9.2.
Screening Cc1cccc(CN2CCN([C@H]3CS(=O)(=O)N[C@@H]3COCc3ccccc3)CC2)c1 returned MPTP inh 0.7.
Screening O=C(NC1CCCCC1)c1ccc(S(=O)(=O)c2ccccc2Cl)c([N+](=O)[O-])c1 returned Calb FLC -0.6, Beta cell apopt -4.3, Mdm2-MdmX inh 77.0*, CSC inhib 9.5, Mdm2 MdmX conf 65.8* and Full FLuc ctr 17.2.
Screening Cc1ccc(CN2C(=O)c3ccccc3C2c2nnnn2-c2c(C)cccc2C)cc1 (configuration not stated) returned MPTP inh 0.3.
`CCN(CC)CCN(C(=O)c1cc2ccccc2cc1OC)c1nc2ccc(F)cc2s1` gave Calb FLC 2.1, MPTP inh 0.0, Beta cell apopt 3.9, Mdm2-MdmX inh 29.4 and CSC inhib 44.8.
Cc1c(C(=O)N2CCN(c3ccc(F)cc3)CC2)sc2ncnc(N3CCN(c4ccccn4)CC3)c12 was read as Calb FLC 11.2, MPTP inh 0.4, Beta cell apopt 11.2, Mdm2-MdmX inh 52.8*, CSC inhib 13.6, Mdm2 MdmX conf 28.9 and Full FLuc ctr 61.5*.
Screening O=C(C[C@@H]1CC[C@H](NC(=O)Nc2ccc(F)cc2)[C@@H](CO)O1)NCc1cccc(F)c1 returned MPTP inh 2.5.
Screening COc1cccc(-c2nn(C)c3sc(C(=O)NCc4ccco4)cc23)c1 returned Calb FLC -0.6, MPTP inh 0.1, Beta cell apopt -2.5, Mdm2-MdmX inh 60.6*, CSC inhib -5.3, Mdm2 MdmX conf 40.5* and Full FLuc ctr 69.1*.
For Cc1cc(NC2CCCC2)n2ncc(-c3ccccc3)c2n1 the results were Calb FLC 1.4, MPTP inh -0.4, Beta cell apopt 10.6, Mdm2-MdmX inh 84.0*, CSC inhib 29.4, Mdm2 MdmX conf 82.2* and Full FLuc ctr 181.4*.
For C=CC[C@@H](CC(=O)N(CCO)Cc1ccccc1)C(=O)NC[C@@H](OC(=O)[C@@H](CC=C)Cc1ccc(F)cc1)c1ccccc1 the results were MPTP inh 0.8, Beta cell apopt 7.2, Mdm2-MdmX inh 54.7*, CSC inhib -2.0 and Mdm2 MdmX conf 18.4.
For N#CC1(NC(=O)Cn2ncc(Cl)c(Cl)c2=O)CCCCC1 the results were MPTP inh 0.6, Beta cell apopt -13.1, Mdm2-MdmX inh 98.0*, CSC inhib -9.1, Mdm2 MdmX conf 83.1* and Full FLuc ctr 29.6.
